The record followed here is PubChem BioAssay (NCI).

Each structure is given as a SMILES string. This is part of a sample that, as a whole, favours compounds with a hit. Of some 83,000 tested, about 20% had one in any assay.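 Compound tested at a single concentration for 48 hours in 96-well plates; a percent growth value below 10 was scored as active.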 Unmarked numbers belong to inactive results. The source made the active and inactive calls.

In the assay the test system is MDA-MB-435 melanoma. As to the kind of experiment: NCI-60 one-dose screen, 48 h (100 = growth as untreated, 0 = no growth, -100 = all killed). As to conditions: 10 µM unless noted. On the procedure: Growth inhibition of the MDA-MB-435 human Melanoma tumor cell line is measured as a screen for anti-cancer activity. Cells are grown in 96 well plates and exposed to the test compound for 48 hours. Compounds are tested at a single concentration, which is 10^-5 M for most compounds. The reported endpoint is percent growth (GI% or GIPRCNT), where numbers from 0 - 100% represent growth inhibition, and numbers from -100% - 0 represent cell death. For example, a value of 40 represents 60% growth inhibition. A value of 0 means no net growth occurred over the course of the experiment. A value of -40 indicates 40% of cells at the beginning of the experiment died by the end of the experiment. A value of -100 means all cells are dead at the end of the experiment.
NCI-60 Human Tumor Cell Lines Screen was performed using the standard one-dose NCI protocol, which is described in more detail at https://dtp.cancer.gov/discovery_development/nci-60/default.htm.
Compounds with GIPRCNT values below 10 were considered active. Activity score was based on GIPRCNT using the following formula: […]
Score is 0 for GIPRCNT values of 100 or above, 50 for GIPRCNT values of 0, and 100 for GIPRCNT values of -100.
Regarding `Cc1nc(/N=C(\N)NC(=O)Nc2cccc([N+](=O)[O-])c2)sc1C`, the growth is 8.17% (active).
The value for `Cc1nc2ccccc2n1C(=O)C[C@@H]1NC(=S)NC1=O` was 97.8%; that for `Cn1cc(-c2nonc2-c2cn(C)c3ccc(F)cc23)c2cc(F)ccc21` was -4.48% (active).
The same measure for `COc1ccc(CCNc2nc(SC)nc(-c3cccc([N+](=O)[O-])c3)c2C#N)cc1OC`: 87.7%; for `CCOc1ccc(C(C)=O)cc1NC(=O)c1cccc(-c2nnn(CC)n2)c1`: -47.6% (active).
The same measure for `COc1ccc(C(=O)/C=C/c2cccnc2Nc2cc(OC)c(OC)c(OC)c2)cc1`: 2.91% (active).
With `O=C(/C=C/c1ccccc1)c1ccc(O)c(CN2CCN(c3cc4c(cc3F)c(=O)c(C(=O)O)cn4C3CC3)CC2)c1`, the growth is 18.6%.
The same measure for `Cc1ccc(/C=C2\SC(=S)N(CC(=O)NCCCN3CCOCC3)C2=O)cc1`: 99.4%; for `COc1ccc(/C=C2\Oc3cc(OCCCCN4CCCC4)ccc3C2=O)cc1`: 96.5%.
The value for `O=C1/C(=C/c2ccc3c(c2)OCO3)SC(=S)N1CCc1ccc(O)cc1` was 94%.
The same measure for `COc1cc(/C=C/c2cc(/C=C/c3ccc(O)c(OC)c3)n(-c3c(Cl)cccc3Cl)c(=O)n2)ccc1O`: 4.57% (active); for `N#Cc1nnn(-c2ccc(S(N)(=O)=O)cc2)c1NCC(=O)c1ccccc1`: 91.8%; for `CN1CCN(CCCOc2cccc3nc(Nc4cc(Cl)cc(Cl)c4)ccc23)CC1`: -46.5% (active).
For the compound `CN(C)S(=O)(=O)c1cccc(-c2nc3sc4c(c3c(=O)[nH]2)CCCC4)c1`, the growth was 43.9%.
The same measure for `COc1ccc(-n2nc(C)c3c(Oc4ccc(NC(=O)Nc5c(Cl)cccc5Cl)cc4)ncnc32)cc1`: 100%.
The value for `O=c1c2c3c(sc2nc(N/N=C/c2cn(-c4ccccc4)nc2-c2ccc(Cl)cc2)n1Cc1ccccc1)CCCC3` was 93.4%; that for `Cn1cc(C(=O)c2nc(-c3c[nH]c4ccc(Br)cc34)no2)c2cc(F)ccc21` was 100%; that for `CCOC(=O)c1csc(NC(=O)COc2cccc(/C=C3\CSc4ccccc4C3=O)c2)n1` was 17.9%.
The value for `COc1cccc(-c2nc3sccn3c2-c2ccnc(NCCCNS(=O)(=O)c3c(Cl)cccc3Cl)c2)c1` was 64.5%; that for `CC(C)(C)CC(C)(C)c1ccc(OCCOCC[N+](C)(C)Cc2ccccc2)cc1` was -81.1% (active).
Consider `COc1cc(-c2nn(-c3ccc(C)cc3)cc2C(=O)O)ccc1O`, for which the growth was 87.3%.
With `CC(C)(C)N1CCC1CN` (stereo not given), the growth was 104%.
The value for `CC1=C/C(=C(\c2ccc(N(C)C)cc2)c2ccc([N+](C)(C)C)cc2)C=CC1=[N+](C)C` was 78.4%; that for `COc1cc(-c2nc3ccccc3[nH]2)ccc1OCC(=O)N=Nc1c(O)[nH]c2ccc(Cl)cc12` was -71.1% (active).
The same measure for `COc1cc2nc(N3CCCC3)nc(NCc3ccccc3)c2cc1OC`: 6.99% (active).
The value for `CC(=O)c1nc2ccccc2n1CC(=O)c1cccc(Cl)c1` was -27.4% (active).
As for `CC(C)n1c(/C=C/[C@@H](O)C[C@@H](O)CC(=O)O)c(-c2ccc(F)cc2)c2ccccc21`, the growth was 55.8%.
As for `CSc1ccc(-c2ccccc(=O)c2O)cc1`, the growth is 23.5%.
Consider `COc1cc(-c2nc3cc(Cl)c(Cl)cc3[nH]2)ccc1OCC(=O)N=Nc1c(O)[nH]c2ccccc12`, for which the growth is -94.9% (active).
The value for `COc1ccc(/C=C/c2nc(-c3n[nH]c(=O)n3-c3ccccc3)c3ccccc3n2)cc1` was 99.4%; that for `COc1ccc(SC2c3ccc(C)cc3Oc3nc(N)c(C#N)c(N)c32)cc1` (stereo not given) was -69.6% (active); that for `O=C(O)COc1ccc(Cl)cc1C1CCCCC1` was 107%.
The same measure for `Cc1nn(-c2ccc(F)cc2)c2ncnc(Nc3ccc(NC(=O)Nc4ccc(Cl)c(C(F)(F)F)c4)cc3)c12`: 40.1%.
The same measure for `CCc1nnc(CNc2ccc(Cl)cc2)o1`: 101%; for `Cc1cc2nc(NC(=O)CN3CCN(CCN4C(=O)c5cccc6cccc(c56)C4=O)CC3)sc2cc1C`: 91.4%.
As to `O=c1oc2c(C(F)(F)F)cccc2cc1-c1csc(Nc2ccc(OCCF)cc2)n1`, the growth is -22.9% (active).
The same measure for `FC(F)(F)c1ccc(-c2cn3nc(-c4c[nH]c5ccc(Br)cc45)sc3n2)cc1`: 100%; for `COc1cc2nc(N3CCCC3)nc(NCCc3ccccc3)c2cc1OC`: 91.5%.
Turning to `Oc1cccc(-c2nc(N3CCOCC3)c3c4c(sc3n2)CCCC4)c1`, the growth was 59.7%.
Regarding `COc1cccc(/C=C2\SC(=Nc3ccc(NC(C)=O)cc3)NC2=O)c1OC`, the growth is 52.1%.
